Compound activity (PubChem)
Chronic BCR inh = qHTS Assay to Find Inhibitors of Chronic Active B-Cell Receptor Signaling; ABC-DLBCL IkBa-CBG/CBR reporter, luminescence ratio, 4 h; Potency, µM (titrated, usually from 46.1 µM), hits mostly inhibitors; hit rate 0.05% among 340,000; active = well fitted inhibition curve with a large enough effect in the signal ratio, with a control signal flat, not every such curve was filed as active; inconclusive = small, poorly fitted or top-dose-only effect, or effect the other way, or a change in a side signal; the % refers to the signal ratio
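Cell line TMD8 (human ABC DLBCL), stably expressing tet-inducible CBG68-IkBa fusion and CBR; IMDM/0.5% FBS; cpd up to 46 uM; dox induction, 4 h, 37C/5% CO2; dual luminescence; green/red ratio; MG132 control.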
D1 agonist = Allosteric Agonists of the Human D1 Dopamine Receptor: qHTS | D(1A) dopamine receptor (Homo sapiens), P21728 | HEK293 T-REx D1 cells, calcium flux, agonist mode | activation, % at 2 µM | hit rate 1% among 360,000 | AID 504660, 2011; in the data active = activation above about 30%
Target sequence (P21728 whole entry, looked up): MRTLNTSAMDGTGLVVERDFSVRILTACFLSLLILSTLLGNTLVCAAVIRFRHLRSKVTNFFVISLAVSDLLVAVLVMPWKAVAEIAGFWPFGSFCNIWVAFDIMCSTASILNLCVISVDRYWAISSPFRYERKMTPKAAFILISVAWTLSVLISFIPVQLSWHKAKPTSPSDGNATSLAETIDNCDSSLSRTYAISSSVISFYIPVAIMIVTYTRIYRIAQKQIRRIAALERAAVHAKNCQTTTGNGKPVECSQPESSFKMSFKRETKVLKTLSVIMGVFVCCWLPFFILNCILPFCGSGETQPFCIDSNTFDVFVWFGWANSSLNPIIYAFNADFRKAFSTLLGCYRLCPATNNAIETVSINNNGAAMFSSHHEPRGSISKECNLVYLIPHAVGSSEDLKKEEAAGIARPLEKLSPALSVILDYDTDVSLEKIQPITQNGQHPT
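Agonism was scored from calcium flux recorded over 180 s (1 read/s) after pintool compound addition, following a 10-cycle baseline. Cells were inducible force-coupled HEK293 TREx D1, plated overnight at 30 C and loaded with no-wash calcium dye.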
D3 ag = qHTS of D3 Dopamine Receptor Agonist: qHTS; D(3) dopamine receptor (Homo sapiens), P35462; D3R DiscoveRx beta-arrestin cells, luminescence, 90 min; max activation, %; hit rate 0.58% among 410,000; in the data active = max activation above about 30%
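Cells at 1500/well, incubated overnight, then treated with pinned compounds (dopamine as control) for 90 min at 37 degrees C. DiscoveRx reagent added for 30 - 60 minutes at room temperature; luminescence read.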
DRD3 antagonist = qHTS of D3 Dopamine Receptor Antagonist: qHTS; AID 652054, 2013; max response, negative = inhibition, %; hit rate 2.5% among 360,000; D3R cells, DiscoveRx beta-arrestin luminescence, antagonist mode; stronger effect = lower value; in the data active = max response below about -50%; inconclusive = no clear call, values can overlap the other calls
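Cells plated overnight at 1500 cells/well, then exposed to library compounds with dopamine controls for 90 minutes at 37 degrees C. DiscoveRx reagent added for 30–60 minutes at room temperature; luminescence read, quantitative HTS format.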
D1 potentiator = Potentiators of Human D1 Dopamine Receptor: qHTS; D(1A) dopamine receptor (Homo sapiens), P21728; HEK293 TREx D1 cells, calcium flux, dopamine EC20 potentiation; potentiation, % at 10 µM; hit rate 0.036% among 360,000; in the data active = potentiation above about 30%
D1 antagonist = Antagonist of Human D 1 Dopamine Receptor: qHTS; HEK293 TREx D1 cells, calcium flux, dopamine EC80; stronger effect = lower value; hit rate 3.2% among 360,000; activity change, negative = inhibition, % at 10 µM; in the data active = activity change below about -30%
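Compound effects on dopamine-evoked calcium signalling were measured in tetracycline-induced HEK293 Trex D1 cells. Dopamine at EC80 followed a 180 s compound pre-read, and fluorescence was tracked kinetically for 180 s more.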
A number is an active result; i = inactive; ? = inconclusive; nt = no result given; ! = a repeat was not active. Rows were chosen to be rich in hits. Some 6% of all compounds tested hit in one or more screens of this group.

SMILES	Chronic BCR inh	D1 agonist	D3 ag	DRD3 antagonist	D1 potentiator	D1 antagonist
Cc1ccc2nc(/C(C#N)=C/c3ccc(-c4ccccc4C(=O)O)o3)[nH]c2c1	?	49	i	i	i	i
CSc1ncc2[nH]c(C(O)c3ccccc3)nc2n1 (stereo not given)	nt	nt	i	i	nt	nt
Cc1nn(Cc2ccc(Cl)cc2)c(C)c1NC(=O)CSc1nc2c(c(C(F)(F)F)n1)CCc1ccccc1-2	i	i	i	i	i	i
Cc1cccc(NC(=O)c2sc3nc4c(c(-c5cccs5)c3c2N)CN(C)CC4)c1	i	i	i	i	i	-40
Oc1ccc(/C=C/c2ccc3cccc(O)c3n2)cc1Br	?	37.4	i	i	i	i
CC(C(=O)N1CCCc2c1c(=O)oc1ccc(O)cc21)N1CCc2ccccc2C1 (stereo not given)	i	i	i	i	i	i
Cc1cccc(NC(=O)Cn2c(=O)oc3cc(S(=O)(=O)NC4CCCC4)ccc32)c1	nt	i	i	nt	i	i
Cc1cccc(Nc2nc3ccccc3s2)c1C	?	30	i	i	i	i
COc1ccccc1NC(=O)CSc1nnnn1Cc1ccccc1	i	i	i	i	i	i
COc1cccc(C(=O)N2CCN(C(=O)c3cccc4ccccc34)CC2)c1OC	?	i	i	i	i	i
COc1ccc(CCNC(=O)CCc2c(C)nc3cc(-c4ccccc4)nn3c2C)cc1OC	nt	i	i	nt	i	i
O=C(CSc1nnc(-c2ccccn2)n1Cc1ccco1)c1ccc(-c2ccccc2)cc1	i	i	i	i	i	-89.6
Cc1ccc(C)c(N2CCN(C(=O)CN3C(=O)COc4ccc(S(=O)(=O)N5CCC(C)CC5)cc43)CC2)c1	nt	i	i	nt	i	i
C/C(=N\NC(=O)C(=O)Nc1cccc(C(F)(F)F)c1)c1ccc(Cl)s1	i	i	i	i	i	-39
COc1ccc(OC)c2c1CCC2=O	i	i	i	-52	i	-65
CC(CCC(=O)NN)C1CCC2C3CCC4CC(O)CCC4(C)C3CCC12C (stereo not given)	nt	nt	i	i	nt	nt
COc1ccccc1CNC(=O)c1oc2ccc(S(=O)(=O)N3CCCCC3)cc2c1C	i	i	i	nt	i	i
COC(=O)c1sc(N)nc1CCNC(=O)OC(C)(C)C	nt	nt	i	i	nt	nt
COc1ccc(C(O)c2ncc(-c3ccccc3)[nH]2)cc1F (stereo not given)	nt	nt	i	i	nt	nt
O=C(Nc1cccc(C(F)(F)F)c1)C1CCN(S(=O)(=O)c2cccc3nsnc23)CC1	nt	i	i	nt	i	i
CC(C)NC(=O)c1ccc2c(c1)N(Cc1cccc(Cl)c1)C(=O)c1ccccc1S2=O (stereo not given)	i	i	i	nt	i	i
CCOc1ccc(NC(=O)N2CC=C(c3c[nH]c4ccccc34)CC2)cc1	nt	i	i	nt	i	-35
CN1C(=O)C(C)(C)c2cc(S(=O)(=O)N3CCN(c4ccccc4)CC3)ccc21	i	i	i	i	i	-40
COc1cc(CN2CCc3nc(N4CCN(c5ccccn5)CC4)ncc3C2)cc(OC)c1OC	nt	i	i	nt	i	-31
Cc1cc2nc(/C(C#N)=C\c3ccc(-c4ccccc4C(=O)O)o3)[nH]c2cc1C	i	82	i	i	i	i
SMILES	Chronic BCR inh	D1 agonist	D3 ag	DRD3 antagonist	D1 potentiator	D1 antagonist
CCOc1ccc(C(=O)Nc2cccc(NC(=O)c3ccc(C(C)(C)C)cc3)c2)cc1Br	nt	i	i	nt	i	i
O=C(Cn1c(=O)oc2cc(Cl)ccc21)Nc1cccc(C(F)(F)F)c1	i	i	i	nt	i	-47
CC(C)(C)OC(=O)N1CCC(NC(=O)c2nc[nH]c2C(=O)N2CCN(c3ccccc3)CC2)CC1	i	nt	51.4	i	nt	nt
Cc1ccc(Nc2nc(N)nc(CSc3nc4ccccc4s3)n2)cc1	i	i	45.2!	i	i	i
Cc1cc(C)c2c(N)c(-c3nnc(SCc4ccc(Cl)cc4)n3C)sc2n1	i	i	i	i	i	-38.9
COc1cc(/C=N/n2c(-c3cc(C)[nH]n3)n[nH]c2=S)ccc1O	i	i	i	?	i	i
Cc1ccc(OCC(O)CNC2CCCC2)c(C)c1 (stereo not given)	i	i	i	i	i	i
O=C1CCC/C1=C\Nc1ccc(Cl)c([N+](=O)[O-])c1	i	i	i	i	i	-40
